GLP-1R agonist = GLP-1 receptor (human) agonism; P43220; HEK293 GLP-1R CRE-luciferase, luminescence, 4-6 h; cells express a hypersensitive GLP-1R form; Potency, µM (doses to about 45.6 µM), inactives show top-dose activation, most hits filed as activators; 380,000 tested, 0.007% active; AID 624172; also: % of control where 0% means no effect
Target sequence (P43220 whole entry, looked up): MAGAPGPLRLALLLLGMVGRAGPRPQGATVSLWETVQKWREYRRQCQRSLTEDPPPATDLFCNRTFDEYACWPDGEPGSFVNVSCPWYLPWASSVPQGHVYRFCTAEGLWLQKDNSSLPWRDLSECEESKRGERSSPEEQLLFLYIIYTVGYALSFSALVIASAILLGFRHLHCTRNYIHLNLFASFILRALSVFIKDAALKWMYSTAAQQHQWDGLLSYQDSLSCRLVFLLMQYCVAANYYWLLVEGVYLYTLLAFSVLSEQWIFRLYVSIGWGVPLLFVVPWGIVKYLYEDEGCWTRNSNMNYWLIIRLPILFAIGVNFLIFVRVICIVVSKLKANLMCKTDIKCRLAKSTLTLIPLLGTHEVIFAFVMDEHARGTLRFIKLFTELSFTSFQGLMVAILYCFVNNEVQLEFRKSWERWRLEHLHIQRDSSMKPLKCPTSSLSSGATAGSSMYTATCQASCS
GLP-1R inv ag = acts as inverse agonist at human GLP-1 receptor; 410,000 tested, 1.6% active; HEK293 GLP-1R CRE-luciferase, luminescence, 24 h; GLP-1R form is constitutively active; Potency, µM (top dose mostly 38.3 µM), inactives show top-dose activity change, negative = inhibition, hits mostly inhibitors; P43220; also: % is scaled to controls: 0 for no effect and ±100 for the full control effect; nearly all actives have a fitted effect of over 55% in size
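GLP-1R inverse agonism mode: basal reporter luminescence in engineered HEK293 cells measured after one day of compound exposure at 37 deg C, with a 12 min room-temperature detection step.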
GCN5L2 inh = blocks human GCN5L2 histone acetyltransferase; Q92830; GCN5L2 HAT assay, ThioGlo1 CoA-SH fluorescence; Potency, µM (top dose mostly 58.9 µM), for inactives: top-dose activity change, negative = inhibition, most hits filed as inhibitors; 390,000 tested, 0.21% active; AID 504327; also: % is scaled to controls: 0 for no effect and ±100 for the full control effect
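Enzyme at 20nM final was mixed with library compounds for 15 min at room temperature. Peptide H3(1-25) at 75uM, acetyl-CoA at 70uM and ThioGlo1 at 50uM were then added. Plates were read immediately and after 20 min (Ex340nm/Em540nm).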
GLP1R cytotox = cytotoxicity in counter-screen for GLP-1R inverse agonists; HEK293 cAMP-luciferase reporter cells, luminescence, 24 h; Potency, µM (top dose mostly 38.3 µM), for inactives: at the top dose activity change, negative = inhibition, usual class: inhibitors; 410,000 tested, 0.13% active;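 also: loss of luciferase light is scored as toxicity; % is scaled to controls: 0 for no effect and ±100 for the full control effect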
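MLSMR compounds, 24 hr on cells at 37 deg C/5% CO2; luminescence after luciferase reagent (12 min RT). Inhibition counted as the undesired cytotoxic outcome.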
PTHR1 ag = PTHR1 (human) receptor agonism; Q03431; HEK293 GP2 PTHR1 cells, GloSensor cAMP luminescence, 1 h; Potency, µM (titrated, usually from 115 µM), for the others: at the top dose activation, hits mostly activators; 410,000 tested, 0.075% active; also: nearly all actives have a fitted effect of over 55% in size
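HEK-293-derived GP2 cells expressing PTHR1 and a GloSensor cAMP reporter, 3,000/well, plated overnight, given luciferin plus IBMX (each 0.5 mM as added) for 1 h at 37 °C, then compound for 1 h at 37 °C. Luminescence was read after 15 min at room temperature.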
RGS4 inh = human RGS4 inhibition; P49798; Transcreener GDP fluorescence polarization, RGS4-accelerated GTP hydrolysis; Potency, µM (highest dose often 114 µM), for inactives: top-dose activity change, negative = inhibition, actives largely listed as inhibitors; 390,000 tested, 0.039% active; AID 504845; also: % is scaled to controls: 0 for no effect and ±100 for the full control effect; nearly all actives have a fitted effect of over 75% in size
Target sequence (P49798 whole entry, looked up): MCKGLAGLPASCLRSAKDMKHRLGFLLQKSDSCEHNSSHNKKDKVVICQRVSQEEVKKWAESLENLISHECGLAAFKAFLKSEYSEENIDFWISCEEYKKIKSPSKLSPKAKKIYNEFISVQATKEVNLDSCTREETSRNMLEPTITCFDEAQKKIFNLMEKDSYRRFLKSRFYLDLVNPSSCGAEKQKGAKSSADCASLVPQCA
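MLSMR compounds (23 nl, pin-transferred) preincubated 10 min at room temperature with a 500nM (2x) first reagent, then RGS4 at 900nM (2x) plus Transcreener GDP mix added; fluorescence polarization (620/688 nm) read before and after 90 min at 30 °C.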
Starred values were filed as active, the others as inactive; i = inactive; ? = inconclusive; . = no result shown; [ ] = dose if it differs, or a comment. Hits are enriched below; roughly 1.8% of the tested compounds scored in any of these assays. Calls follow the shape of the dose curve; as a rule, active = well fitted curve in the direction sought with a large enough effect; inconclusive = small, poorly fitted or top-dose-only effect, or another doubt; inactive = no such curve, though single readings can be large; an effect the other way counts as inactive or inconclusive. Potency is read from the fitted curve at half-maximal effect.

SMILES	GLP-1R agonist	GLP-1R inv ag	GCN5L2 inh	GLP1R cytotox	PTHR1 ag	RGS4 inh
O=C(c1ccccc1)N(Cc1nc2ccccc2c(=O)[nH]1)C1CCCCC1	16%	?	-8%	-12%	-4%	44%
Cc1c(CN(C)C)c2c(n1Cc1ccccc1)C(=O)c1ccc(Br)cc1-2	-12%	0%	-6%	?	i	-41%
Clc1cccc(-n2ncc3c(NC4CCCCC4)ncnc32)c1	.	?	-8%	-26%	i	-14%
Fc1cccc(NC(=S)NCc2ccccn2)c1	3%	?	3%	10µM*	28%	8%
NC(=O)CSc1nnc(-c2ccccn2)n1Cc1ccco1	0%	2%	0%	5%	i	-37%
COc1ccc(-c2[nH]c3ccccc3c2SCCN)cc1	-1%	2µM*	-2%	?	-81%	38%
NC(=O)CSc1ncc(-c2ccc([N+](=O)[O-])cc2)[nH]1	12%	15%	-9%	-5%	i	-4%
CCOC(=O)N1CCN(c2nc(-c3ccco3)cc(C(F)(F)F)n2)CC1	3%	-5%	4µM*	-11%	i	-1%[11.4 µM]
COC(=O)N/N=C/c1ccc(-c2ccc(C)c(Cl)c2)o1	-8%	15%	44%	0%	-16%	-7%
COC(=O)c1cccc(NC(=S)Nc2ccccc2Cl)c1	-1%	7%	1%	-7%	i	-16%
Cc1ccc(/C=N/Nc2ccc(F)cc2F)s1	1%	5µM*	-6%	-14%	-42%	-33%
CCOc1cc(O)c(-c2[nH]ncc2-c2nc(C)cs2)cc1CC	4%	?	-8%	?	-29%	9%
COc1cc(CN2CCC(CO)(Cc3cccc(C(F)(F)F)c3)CC2)ccc1F	-1%	3.2µM*	-4%	?	i	15%
CSCC[C@H](N)C(=O)N[C@@H](CO)C(=O)N[C@@H](CCCN=C(N)N)C(=O)N1CCC[C@H]1C(=O)N[C@@H](C)C(=O)N[C@@H](CS)C(=O)N1CCC[C@H]1C(=O)N[C@@H](CC(N)=O)C(=O)N[C@@H](CC(=O)O)C(=O)N[C@@H](CCCCN)C(=O)N[C@@H](Cc1ccc(O)cc1)C(=O)N[C@@H](CCC(=O)O)C(=O)O	.	.	-12%	.	.	.
Cc1ccccc1NC(=O)c1c(C)oc2ccc(O)c(CN3CCC(C)CC3)c12	.	?	-7%	-14%	i	-11%
CCn1c(C(=O)NCc2ccccc2C)cc2oc3ccccc3c21	.	5µM*	-11%	1%	i	-3%
CCOc1ccc(NC(=S)N(CCc2c(C)[nH]c3ccccc23)Cc2cccnc2)cc1	-1%	10µM*	-7%	0%	-17%	-10%
N/C(=N\OC(=O)c1ccccc1)c1ccccn1	-8%	?	11%	-13%	-40%	-4%
Cc1cccc(NC(=S)N=Nc2c(O)[nH]c3ccccc23)c1	-1%	10µM*	-6%	10µM*	-24%	-31%
CSc1ccc(/C=C/C(=O)c2ccc(NC(=O)C(C)C)cc2)cc1	-12%	10µM*	-22%	?	i	-24%
CC1=C(C(=O)N(C)C)CC(CC(=O)NCc2cccc3ccccc23)C(=O)N1CCCN1CCCC1=O (stereo not given)	23%	13%	.	1%	-16%	.
CCOc1ccc(-n2cc(-c3ccccc3)c3c(NCc4ccccc4)ncnc32)cc1	.	?	0%	3%	i	16%
Cc1nc(-c2cccc(NC(=O)c3ccco3)c2)cs1	12%	8%	1%	-6%	i	-12%
Cc1c(C(=O)N(Cc2ccccc2)Cc2cccs2)cnn1-c1ccc(Cl)cc1	15%	5.6µM*	-8%	?	-64%	-3%
O=C(Nc1ccccc1C(=O)Nc1ccc(Br)cn1)c1ccccc1Cl	-1%	10µM*	-6%	3%	-25%	9%
SMILES	GLP-1R agonist	GLP-1R inv ag	GCN5L2 inh	GLP1R cytotox	PTHR1 ag	RGS4 inh
CCCCN=C1NN=C(c2ccc3c(c2)OCCO3)CS1	10%	8.9µM*	-4%	-23%	-41%	-16%
CCOC(=O)N/N=C/c1cn(CCCOc2ccccc2)c2ccccc12	14%	8.9µM*	-2%	19%	-10%	-1%
Cn1c(SCC(=O)Nc2ccc3[nH]c(=O)[nH]c3c2)nnc1-c1ccc(F)cc1	3%	-8%	-8%	-9%	-1%	-45%
COC(=O)C1=C(N)Oc2cc(C)n(CC3CCCO3)c(=O)c2C1c1ccccc1OC (stereo not given)	-7%	7%	-6%	-7%	i	3%
O=C(CCCN1C(=O)NC2(CCCC2)C1=O)Nc1ccc(F)cc1	8%	-20%	-1%	7%	-2%	-7%
Cc1c(C(=O)NC(C)c2ccccc2)sc2ncnc(N(C)C3CCCCC3)c12 (stereo not given)	.	11µM*	-4%	7%	i	-11%
COc1cccc(CNC(=O)c2oc3c(c2C)-c2nn(Cc4cccc(Cl)c4)cc2CC3)c1	.	11µM*	-17%	12%	-50%	-4%
Cc1ccc(S(=O)(=O)NC2c3cccc4cccc(c34)C2Sc2nncn2C)cc1 (stereo not given)	3%	13%	-5%	1%	-44%	-2%
CCOC(=O)c1cc(-c2ccccc2)n(CCC(=O)Nc2ccc(C(F)(F)F)cc2)c1C	.	7.1µM*	-7%	?	-91%	-17%
CCN(CC)CCCC(C)Nc1c2ccc(Cl)cc2nc2ccc(OC)cc12 (stereo not given)	.	.	?	.	.	21µM*
Nc1nonc1-n1nnc(C(=O)N/N=C/C=C/c2ccccc2)c1CSC1=NCCS1	1%	7.9µM*	-7%	?	-28%	27%
O=C(N/N=C/c1ccc(OCCCF)cc1)c1cc(OCC(F)(F)F)ccc1OCC(F)(F)F	-16%	1%	0.89µM*	49%	i	16%
